Compound activity: PubChem, National Center for Advancing Translational Sciences (NCATS)
In the library only some 10% were active in any assay of this set; here they are far more common.
PLK1 PBD block = PLK1 (human) polo-box domain binding inhibition. P53350. Plk1 PBD binding of FITC phosphopeptide, fluorescence polarization. Potency, µM, inactives show max response, negative = inhibition, actives largely listed as inhibitors. 2.8% of 360,000 active. AID 720504; also: potency is read from the fitted curve at half-maximal effect; series mostly up to about 57 µM; nearly all actives have a fitted effect of over 65% in size
Sfp inh = Sfp phosphopantetheinyl transferase inhibition; 3.5% of 310,000 active; Biochemical Sfp PPTase activity, qHTS; Potency, µM, for inactives: largest response in the series, negative = inhibition, usual class: inhibitors; Q9F4F7;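 also: the enzyme is Sfp with the accession as filed and its product quenches rhodamine fluorescence; potency is read from the fitted curve at half-maximal effect; 0% = enzyme reaction without inhibitor and -100% = no enzyme wells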
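Fluorescence-quenching assay with 15 nM Sfp, 5 uM rhodamine-CoA and 12.5 uM BHQ-2-labelled ybbR peptide in pH 7.6 Hepes/MgCl2 buffer. Enzyme was pre-incubated with compound for 15 min at room temperature. Rate was taken from the 30-min fluorescence change (525/598 nm).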
CCT modulator = modulators of cytosolic chaperonin (CCT/TRiC) activity; purified chaperonin ATPase assay, HTRF ADP detection, 30 min; activity change, % (no concentration beside the values), hits read low; 0.3% of 360,000 active; in the data active = activity change below about -30%
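First, chaperonin was dispensed at 40 nM or 20 nM final depending on batch activity. Next, compounds were pinned at 76 uM and ATP added at 10 uM. After 30 min at 37 °C, ADP detection reagents ran 30 min at ambient temperature.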
VDR inhibitor = inhibitors of human vitamin D receptor | Potency, µM, for the others: max response, negative = inhibition, actives largely listed as inhibitors | 0.93% of 400,000 active | VDR-SRC2-3 peptide fluorescence polarization, 2 h | P11473; also: potency is read from the fitted curve at half-maximal effect
Target sequence (P11473 whole entry, looked up): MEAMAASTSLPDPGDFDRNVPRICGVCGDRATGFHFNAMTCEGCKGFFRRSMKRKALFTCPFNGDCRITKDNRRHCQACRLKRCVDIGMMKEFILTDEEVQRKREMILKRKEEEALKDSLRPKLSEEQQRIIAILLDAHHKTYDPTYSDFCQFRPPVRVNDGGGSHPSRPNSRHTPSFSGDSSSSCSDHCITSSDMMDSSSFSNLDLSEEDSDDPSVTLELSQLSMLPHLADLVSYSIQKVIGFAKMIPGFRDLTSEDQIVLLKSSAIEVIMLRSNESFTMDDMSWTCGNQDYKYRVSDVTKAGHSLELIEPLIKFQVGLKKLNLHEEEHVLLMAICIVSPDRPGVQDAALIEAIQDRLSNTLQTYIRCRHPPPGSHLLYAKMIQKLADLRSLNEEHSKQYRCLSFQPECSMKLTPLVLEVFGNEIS
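VDR–SRC2-3 interaction, FP format. Cmpds 23 nl via pintool, brief spin, 2 h ambient incubation.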
G9a block = G9a (human) methyltransferase inhibition; Q96KQ7; G9a H3K9 monomethylation, AlphaScreen, 2 h; Potency, µM (top dose mostly 102 µM), without a hit: at the top dose activity, negative = inhibition, most hits filed as inhibitors; 8.8% of 350,000 active; AID 504332; also: potency is read from the fitted curve at half-maximal effect; nearly all actives have a fitted effect of over 75% in size
Target sequence (Q96KQ7 913-1193 limits assumed): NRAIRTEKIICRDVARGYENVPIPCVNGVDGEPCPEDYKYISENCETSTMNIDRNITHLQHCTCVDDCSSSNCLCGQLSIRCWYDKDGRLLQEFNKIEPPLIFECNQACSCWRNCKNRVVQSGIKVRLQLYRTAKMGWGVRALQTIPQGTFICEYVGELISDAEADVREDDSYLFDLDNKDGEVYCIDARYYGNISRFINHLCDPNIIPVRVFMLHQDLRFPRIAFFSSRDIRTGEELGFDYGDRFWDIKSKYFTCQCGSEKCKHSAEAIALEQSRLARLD
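G9a (20 nM) preincubated 15 min RT with compounds, then 500 nM biotinylated H3K9 peptide and 20 uM SAM added; 2 h RT reaction. Monomethyl-H3K9 product detected by AlphaScreen with anti-H3K9me1 antibody, streptavidin donor and anti-rabbit IgG acceptor beads.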
Mm-Cpn inhibitor = M. maripaludis TRiC chaperonin inhibition; purified Mm-Cpn ATPase, ADP Transcreener TR-FRET; Potency, µM (top dose mostly 76.9 µM), without a hit: top-dose activity, negative = inhibition, hits mostly inhibitors; 0.031% of 330,000 active; AID 504842; also: potency is read from the fitted curve at half-maximal effect; nearly all actives have a fitted effect of over 80% in size
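Compound-treated chaperonin, 25 nM final, turns over 10 uM ATP at 37°C for 30 min following a 10 min preincubation; ADP generated competes with ADP-d2 for Eu-cryptate antibody, lowering FRET.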
The depositor's hits bear a star; ? = inconclusive; . = no result shown; [ ] = dose if it differs, or a comment. Unless noted, calls follow the shape of the dose curve; as a rule, active = well fitted curve in the direction sought with a large enough effect; inconclusive = small, poorly fitted or top-dose-only effect, or another doubt; inactive = no such curve, though single readings can be large; an effect the other way counts as inactive or inconclusive. Unless noted, % is scaled to controls: 0 for no effect and ±100 for the full control effect.

SMILES | PLK1 PBD block | Sfp inh | CCT modulator | VDR inhibitor | G9a block | Mm-Cpn inhibitor
Cc1ccc(CN2CCSCC2)cc1 | -4% | -28% | -1 | 4% | . | 0%
CCOc1ccc(C2c3c(oc4ccc(C)cc4c3=O)C(=O)N2CCCN2CCOCC2)cc1 (stereo unspecified) | . | . | . | 2% | 5%[59 µM] | .
CCC(c1nc2ccccc2[nH]1)n1c(=O)c(-c2ccco2)nc2ccccc21 (stereo unspecified) | -24% | . | . | . | . | .
O=C(Nc1nc(=O)c2ccccc2s1)c1ccc(Cl)cc1 | ? | 25µM* | -3 | -15% | 4µM* | -1%
Cc1nn(C(=O)c2ccc(Cl)cc2)c(C)c1S(=O)(=O)N1CCOCC1 | . | . | . | -6% | -44%[59 µM] | .
COc1cccc(/C=N/n2c(COc3ccccc3)n[nH]c2=S)c1OC | ? | -21% | 0 | -1% | 8.9µM* | -2%
CC(C(=O)Nc1ncc([N+](=O)[O-])s1)N1C(=O)c2ccccc2S1(=O)=O (stereo unspecified) | -25% | . | -1 | -15% | 11µM* | 0%
COc1ccc(S(=O)(=O)c2nnn(-c3cc(Cl)c(OC)cc3OC)c2C)cc1 | . | . | . | -9% | -38%[59 µM] | .
COc1ccc(Nc2oc(/C=C/c3cc(OC)c(OC)c(OC)c3)nc2C#N)cc1 | . | . | . | 12% | -8%[59 µM] | .
CCn1c(SCC(=O)O)nnc1-c1ccc2[nH]c(C)c(C)c2c1 | -16% | 2% | -4 | -24% | 14µM* | -1%
c1ccc(CCN(Cc2ccccc2)C2CCN(C3CCCC3)CC2)cc1 | -9% | 50µM* | -9 | -8% | 50µM* | 0%
COc1cc(OC)c(OC)cc1CN1CCSCC1 | 6% | -4% | -14 | -7% | ? | 1%
CC1CCc2c(sc(NC(=O)Cn3cnc([N+](=O)[O-])n3)c2C(N)=O)C1 (stereo unspecified) | -12% | 9% | 1 | -16% | -26% | 2%
COc1ccc(-n2c(=S)[nH]c3cc(C(=O)NCc4ccccc4)ccc3c2=O)c(OC)c1 | 1% | 30% | 2 | 3% | 22µM* | -1%
Cc1nc(NC(=O)CCc2ccccc2)sc1C | 15µM* | 40µM* | -4 | 89µM* | 10µM* | -1%
CCN(CC)CCn1c(=N)n(CCOc2ccccc2Cl)c2ccccc21 | . | . | . | -9% | ? | .
Cc1cc(-n2c(C)cc(C(=O)CSc3ccccn3)c2C)no1 | 17µM* | . | -2 | -15% | . | -2%
O=C(O)CNC(=O)CCCn1nnc2ccccc2c1=O | 8% | 7% | -2 | 12% | -37% | 2%
Cc1cc(NC(=O)CN2C(=O)c3ccccc3S2(=O)=O)no1 | -15% | 10% | 0 | -12% | 25µM* | -2%
Cc1cccn2c(=O)c(C=O)c(Sc3ncccn3)nc12 | -27% | 11% | 0 | -23% | 40µM* | 1%
Cc1ccc(CNC(=O)C23CN(Cc4ccccc4)CC2C(c2ccc([N+](=O)[O-])cc2)=NO3)cc1 (stereo unspecified) | -7% | 40µM* | 0 | -7% | ? | -2%
CN(C)CCN=Cc1c(O)n(Cc2ccc3c(c2)OCO3)c(=O)c2ccccc12 | -11% | 7% | -6 | -15% | 50µM* | -23%
O=C(COC(=O)c1c2c(nc3ccccc13)CCN(Cc1ccccc1)C2)Nc1c(F)cccc1F | 9% | -12% | 0 | -8% | 15%[59 µM] | -4%
COc1cc([N+](=O)[O-])ccc1NC(=O)C1C2C=CC(C2)C1C(=O)O (stereo unspecified) | -3% | 32µM* | 0 | 5% | -4%[0.501 µM] | -4%
COc1nccnc1NS(=O)(=O)c1ccc(N=Cc2c(C)[nH]n(-c3ccccc3)c2=O)cc1 | -1% | 10% | 1 | 11% | 56µM* | -1%
SMILES | PLK1 PBD block | Sfp inh | CCT modulator | VDR inhibitor | G9a block | Mm-Cpn inhibitor
COc1ccccc1C(=O)N1CCC(c2noc(-c3ccc(S(=O)(=O)N4CCCC4)cc3)n2)CC1 | . | . | . | 16% | 0%[59 µM] | .
COc1cc(OC)c(NC(=O)c2ccc3nc(C(C)C)oc3c2)cc1Cl | . | . | . | 9% | 2%[59 µM] | .
COc1ccccc1NC(=O)c1cc2c(n(-c3ccc(C)cc3)c1=O)CC(C)(C)CC2=O | . | . | . | -10% | 0%[59 µM] | .
Fc1ccc(Br)cc1C1C=C(c2ccc(Br)cc2)Nc2nnnn21 (stereo unspecified) | . | . | . | 2% | 11µM* | .
CCCNC(=O)c1nn2c(C(F)(F)F)cc(-c3ccccc3)nc2c1Br | -3% | 15% | 2 | 1% | -7% | -18%
Cc1n[nH]c(=S)n1/N=C/c1ccccc1OCc1ccc(Cl)cc1 | -14% | 50µM* | -2 | -4% | ? | 1%
CC1=C(C(=O)OC2CCCC2)C(c2c(Cl)cccc2Cl)CC(=O)N1 (stereo unspecified) | . | . | . | 10% | 8%[59 µM] | .
COc1ccc(OC)c(-c2noc(N3CCN(c4cc(C)ccc4C)CC3)n2)c1 | . | . | . | 4% | -2%[59 µM] | .
O=C(NC(=S)Nc1ccc(N2CCOCC2)cc1)c1cccc(Cl)c1Cl | 0% | 9% | 0 | -6% | . | 2%
CCc1n(CC(O)COC2CCCCC2)c2ccccc2[n+]1C (stereo unspecified) | -4% | -13% | -2 | -4% | . | 1%
Cc1ccc2c(c1)N(C(=O)c1ccco1)C(C)(C)c1ssc(=S)c1-2 | -6% | -9% | 1 | -6% | 11µM* | -1%
CC1(C)C(=O)C(c2ccccc2)=C2CN3C(=O)N(CCc4ccccc4)C(=O)C3(Cc3ccc(F)cc3)C=C21 (stereo unspecified) | . | 21% | . | . | . | .
CCOc1ccccc1NS(=O)(=O)c1ccc2oc(=O)c3ncn(C)c3c2c1 | . | . | . | 17% | -22%[59 µM] | .
COc1ccc2nc(Cl)c(C3CC(c4ccco4)=NN3C(=O)CCCC(=O)O)cc2c1 (stereo unspecified) | -9% | 35µM* | 0 | 0% | -49% | -14%
Cc1cc(/C=N/O)c(C)n1-c1cccc(Cl)c1 | -11% | -15% | -1 | -10% | 45µM* | 1%
O=S(=O)(c1cccc(NC(=S)Nc2ccc(Br)cc2Cl)c1)N1CCOCC1 | -25% | 45µM* | -63* | -5% | -1%[12.7 µM] | 1%
CCOc1ccccc1N1CCN(C(=O)c2ccc3[nH]c4c(c3c2)CCCC4)CC1 | 0% | -12% | 0 | ? | 40µM* | -1%
COc1ccc(-n2nc3c(N4CCCC(C(=O)NCCc5ccc(C)cc5)C4)nnc(C)c3c2C)cc1 (stereo unspecified) | . | . | . | 5% | ? | .
Cc1oc(-c2ccc(Cl)cc2)cc1C(=O)/C(C#N)=C/Nc1cccc(OC(F)(F)F)c1 | -17% | 3% | -3 | -8% | 50µM* | -2%
COc1ccc(-n2ncc(C(=O)N3CCN(c4ccccn4)CC3)c2C2CCN(C(=O)OC(C)(C)C)CC2)cc1 | . | . | . | 16% | -8%[59 µM] | .
Cc1cnc(C(=O)Nc2cccc3ncccc23)cn1 | -3% | -8% | 0 | -8% | -38% | 0%
O=C(NCCCCN1CCN(c2cccc(Cl)c2Cl)CC1)c1ccc2c(c1)Cc1ccccc1-2 | . | -1% | . | 6% | . | .
CC(=O)N1CCc2cc(S(=O)(=O)NC(CC(C)C)C(=O)NCCc3cccc(C)c3)ccc21 (stereo unspecified) | . | . | . | -9% | 6%[59 µM] | .
CC(C)NC(=O)COC(=O)/C=C/c1ccco1 | -4% | 50µM* | 3 | -7% | -18%[59 µM] | 0%
COC(=O)c1ccc(C2Nc3c(C)cccc3-c3cc(C)nn32)cc1 (stereo unspecified) | . | . | . | -9% | 1%[59 µM] | .
